Assay outcomes deposited in PubChem BioAssay by several laboratories.
NTR1 ag – agonists of human neurotensin receptor NTR1; P30989; AID 493036; 330,000 compounds, 0.17% hits; activation, % at 20 µM; NTR1-U2OS beta-arrestin-GFP spot imaging, agonist mode;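 active = activation at or above 40% of the spot to cytoplasm intensity ratio, with at least 20 cells analyzed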;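 also: 0% = DMSO without peptide and 100% = 100 nM NTR1 peptide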
Cardio protect – myocardial damage modulation in H9c2 cells; H9c2 cardiomyocytes, H2O2 injury protection, ATPLite, 2 h; protection from H2O2 cell death, % at 20 µM; 360,000 compounds, 0.63% hits;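 active = compounds giving at least 50% protection of heart cells from peroxide-induced death in the single-dose screen, raw or plate-pattern-corrected value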;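 also: 0% = DMSO wells with peroxide and 100% = DMSO wells without peroxide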
ALR inh – blocks human ALR sulfhydryl oxidase activity; 290,000 compounds, 3.8% hits; purified ALR, DTT oxidation, H2O2 HRP-luminol luminescence; P55789; AID 485317; inhibition, % (test concentration not listed);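 active = mean replicate inhibition above about 79%, with every replicate also reaching it, limit read from the data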
Target sequence (P55789 whole entry, looked up): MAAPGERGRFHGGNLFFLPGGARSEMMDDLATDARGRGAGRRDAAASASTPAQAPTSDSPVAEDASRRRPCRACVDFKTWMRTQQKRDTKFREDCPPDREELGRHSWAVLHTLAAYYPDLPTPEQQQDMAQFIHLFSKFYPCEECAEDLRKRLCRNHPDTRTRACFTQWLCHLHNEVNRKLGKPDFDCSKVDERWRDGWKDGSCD
SUMO HTRF inh – SUMOylation inhibition | P63279 | 290,000 compounds, 0.36% hits | HTRF SUMOylation assay, SAE1/SAE2 + UBC9, in vitro | inhibition, % at 35 µM; in the data active = inhibition above about 50%, passing the limit was not always enough
Target sequence (P63279 whole entry, looked up): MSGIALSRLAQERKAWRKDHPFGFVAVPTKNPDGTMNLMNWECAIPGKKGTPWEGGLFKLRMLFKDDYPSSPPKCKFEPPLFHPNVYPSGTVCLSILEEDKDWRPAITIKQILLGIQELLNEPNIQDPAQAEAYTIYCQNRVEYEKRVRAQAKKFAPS
An asterisk follows results filed as active; ? = inconclusive; · = no result shown. Most compounds without a hit are left out; they make up all but 3.9% or so of the library.

SMILES	NTR1 ag	Cardio protect	ALR inh	SUMO HTRF inh
Cc1[nH]oc(=O)c1N=Nc1ccccc1	3	-5	3	0
COC1CCCCC1Nc1cc(C)cc(C)c1 (stereo not given)	0	4	2	-4
COc1cc(C)c(NC(=S)Nc2cccc(Cl)c2C)cc1OC	0	0	91*	-3
CC1(C)SC(=S)N(/N=C/c2ccc(O)cc2)C1N(O)C(=O)Nc1ccc([N+](=O)[O-])cc1 (stereo not given)	12	-11	81*	-31
O=C(CNCC1CCCCC1)Nc1ccc(N2CCCCC2)cc1	1	·	98*	7
CC(C)NC(=O)c1ccc(CSCc2ccccc2Cl)o1	1	-9	99*	-3
COc1ccc(-c2nc(NC(=O)CSCCO)sc2C)cc1	0	-6	98*	4
COCCNC(=O)c1cc(-c2ccc(OC)c(OC)c2)on1	2	2	·	20
Cc1ccccc1S(=O)(=O)Oc1cccc2c(O)cccc12	0	-4	99*	11
Cc1nn(Cc2ccccc2)c2c1C(c1cccnc1)C(C#N)=C(N)O2 (stereo not given)	0	8	95*	7
O=C(NCCN1CCC(Cc2ccccc2)CC1)C1CCCN(S(=O)(=O)c2cnc[nH]2)C1 (stereo not given)	1	-1	-44	-4
C=CCn1c(SCCC)nc(O)cc1=O	-1	-3	11	-1
COC(=O)C1=C(Nc2cc(Cl)cc(Cl)c2)CSC1	0	-2	99*	1
CCC(C)(C(=O)Nc1ccc2c(c1)OCCO2)N(C(C)=O)c1ccc(C(N)=O)cc1 (stereo not given)	2	5	-4	20
C/C(=N/Nc1nc(-c2ccccc2F)nc2ccccc12)c1ccccc1O	18	24	10	23
c1ccc(N2CCOCC2)c(Nc2nc3ccccc3n3cnnc23)c1	8	81*	32	18
CN(C)C(=O)c1c(-c2ccccc2)oc2ccc(O)cc12	0	3	98*	27
CC1CCCCC1NC(=O)CSCC(=O)O (stereo not given)	2	-2	1	7
COC(=O)c1ccc(CSc2ncnc3ccccc23)o1	2	28	-1	8
Cc1cc(NS(=O)(=O)c2ccc(NC(=O)c3oc4ccccc4c3C)cc2)no1	0	-3	98*	26
COc1cccc(-c2noc(Cn3nc(C)c([N+](=O)[O-])c3C)n2)c1	0	8	92*	13
C#CC(CC)(CC)NC(=S)Nc1ccc(S(N)(=O)=O)cc1	2	0	·	-17
COCCn1c(-c2ccccc2)nc(=S)c2c1CC(C)(C)OC2	-1	2	-6	6
Cc1nc(-c2nc(C(=O)NNS(C)(=O)=O)cs2)cs1	1	6	0	0
CCCc1nn(C(=O)c2ccccc2)c2c1C(=O)CC(C)(C)C2	0	4	58	22
SMILES	NTR1 ag	Cardio protect	ALR inh	SUMO HTRF inh
O=C(Nc1nc2ccccc2s1)C1CCCO1 (stereo not given)	1	-4	2	-8
COCc1cc(C)nc(OCC(=O)N/N=C/c2ccc(C)cc2)c1C#N	0	1	-6	16
CN1CCN(C(=O)c2ccc3c(c2)N(Cc2ccccc2)CCS3)CC1	0	-1	98*	34
COc1cccc(CNc2ccc3c(c2)ncn3C(C)C)c1OC	0	1	92*	0
Cc1ccc(C)c(OCc2nc3ccc(S(=O)(=O)Nc4c(C)n(C)n(-c5ccccc5)c4=O)cc3[nH]2)c1	0	-2	-14	-6
COc1cccc(NC(=O)CN(C)C(=O)c2cc(C)oc2C)c1	-2	3	-3	·
CCN1C(=O)C2(C(C#N)=C(N)Oc3n[nH]c(-c4ccccc4)c32)c2ccccc21 (stereo not given)	2	4	2	7
COc1ccc(CC(=O)Nc2ccccc2N2CCCCC2)cc1OC	3	-1	3	10
Cc1ccc(NC(=S)NNC(=O)c2c(Cl)c(C)nn2C)cc1	4	-5	87*	-25
O=C(c1nc2ccccn2c1CN1CCN(c2ccccc2O)CC1)N1CCCC1	0	7	99*	17
COc1ccc(S(=O)(=O)n2nc(-c3ccc(Cl)cc3)cc2N)cc1	7	-11	-7	17
COc1ccc(NC(=O)c2cc(-c3ccccn3)nc3ccccc23)cc1S(=O)(=O)N(C)C	2	89*	-4	·
O=C(O)c1c(C(=O)O)c(-c2ccc(Cl)c(Cl)c2)n2c1CSC2	0	0	97*	-3
Cc1cc(C)nc(SC2=CS(=O)(=O)c3ccccc32)n1	7	0	1	-7
Cn1c(-c2cccc([N+](=O)[O-])c2)cnc1NCc1cccc(F)c1	0	7	99*	-6
O=S(=O)(c1ccc(Cl)s1)N1CCc2ccccc2C1	1	-7	3	-8
CC(=O)N1CCc2cc(S(=O)(=O)NCC(=O)NCc3ccccc3Cl)ccc21	-1	3	-20	6
CSc1nc(Cl)cc(=O)[nH]1	2	6	0	-1
CCOC(=O)c1[nH]c2cc(OC)c(OC)cc2c1NC(=O)C(C)N1CCN(Cc2ccccc2)CC1 (stereo not given)	1	56*	13	18
O=CNc1ccc2c(c1)Cc1cccc(NC=O)c1-2	·	-5	·	·
COc1ccc(-c2[nH]c(-c3ccc(C(=O)O)cc3)nc2-c2ccccc2)cc1	1	3	99*	?
Cc1ccc(NC(=O)CN2C(=O)S/C(=C\c3ccc(-c4cccc(C(=O)O)c4C)o3)C2=O)cc1	14	·	-2	26
CCc1ccccc1N(CC(=O)N1CCN(c2ccccc2)CC1)S(C)(=O)=O	-1	1	98*	3
O=C(CN1CCCc2ccccc21)N/N=C/c1ccccc1	-1	-3	23	-9
Cc1cccc(CSc2ccc3nnc(-c4cccnc4)n3n2)c1	1	-8	-1	-1
SMILES	NTR1 ag	Cardio protect	ALR inh	SUMO HTRF inh
COc1ccc(CN(C(=O)c2cccc(OC)c2)C2CCS(=O)(=O)C2)cc1 (stereo not given)	0	3	-7	8
N#C/C(=C\c1ccc(O)cc1)C(=O)N1CCCC1	0	2	81*	18
O=C(NNCc1ccc(O)cc1)c1ccccc1Cl	-1	-2	99*	-6
COc1ccccc1CNC(=O)c1c(N)n(CCCN2CCOCC2)c2nc3ccccc3nc12	·	14	·	52*
CCN(CCNC(=O)c1cc(C)nn1-c1ccccc1)c1ccccc1	-1	20	99*	3
COc1ccc(C(=O)NCC(c2cccnc2)N2CCN(c3ccc(F)cc3)CC2)cc1OC (stereo not given)	16	25	86*	13
